In assay [1] the test system is ICS. The assay can be described thus: qHTS profiling for inhibitors of Plasmodium falciparum proliferation (AID 504749). Note: potency is the fitted concentration of half-maximal effect. The conditions noted are these: P. falciparum in erythrocytes, SYBR Green DNA, 72 h; series mostly up to 28.7 µM. In short, it runs like this:
(§1)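 P. falciparum-infected erythrocytes (0.3% parasitemia, 2.5% hematocrit) incubated with compound 72 h at 37 C, 5% CO2. Parasite DNA detected by SYBR Green after lysis, overnight at room temperature; normalised to 0.29 uM artemisinin and DMSO.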

Assay [2] deals with JCK. Described as above. Particulars: P. falciparum in erythrocytes, SYBR Green DNA, 72 h; series mostly up to 28.7 µM. In short, it runs like this:
as §1

Assay [3] deals with N140. Described as above. Particulars: P. falciparum in erythrocytes, SYBR Green DNA, 72 h; series mostly up to 28.7 µM. The method, boiled down:
as §1

Assay [4] has as its system P93_24. The description is as above. The conditions noted are these: P. falciparum in erythrocytes, SYBR Green DNA, 72 h; series mostly up to 28.7 µM. The method, boiled down: as §1
Assay [5] deals with P94_40. Described as above. The conditions noted are these: P. falciparum in erythrocytes, SYBR Green DNA, 72 h; series mostly up to 28.7 µM. The method, boiled down: as §1
Assay [6] has as its system PAD. The description is as above. Particulars: P. falciparum in erythrocytes, SYBR Green DNA, 72 h; series mostly up to 28.7 µM. The method, boiled down:
as §1

The subject of assay [7] is PC15. Described as above. Particulars: P. falciparum in erythrocytes, SYBR Green DNA, 72 h; series mostly up to 28.7 µM. The method, boiled down: as §1
The test system of assay [8] is PC26. The assay is described as above. The conditions noted are these: P. falciparum in erythrocytes, SYBR Green DNA, 72 h; series mostly up to 28.7 µM. In short, it runs like this: as §1
Assay [9] concerns PC49. The description is as above. Particulars: P. falciparum in erythrocytes, SYBR Green DNA, 72 h; series mostly up to 28.7 µM. In short, it runs like this:
as §1

Assay [10] has as its system SC27B. Described as above. The conditions noted are these: P. falciparum in erythrocytes, SYBR Green DNA, 72 h; series mostly up to 28.7 µM. In short, it runs like this: as §1
Assay [11] deals with TAB113. The description is as above. Particulars: P. falciparum in erythrocytes, SYBR Green DNA, 72 h; series mostly up to 28.7 µM. The method, boiled down: as §1
Assay [12] relates to TAB165. The assay is described as above. Particulars: P. falciparum in erythrocytes, SYBR Green DNA, 72 h; series mostly up to 28.7 µM. In short, it runs like this: as §1
For assay [13], the system named is W2. Described as above. The conditions noted are these: P. falciparum in erythrocytes, SYBR Green DNA, 72 h; series mostly up to 28.7 µM. In short, it runs like this:
as §1

In assay [14] the test system is CRL-7250. The assay can be described thus: Cytotoxic Profiling of Annotated Libraries Using Quantitative High-Throughput Screening (AID 1296008). For max response: % is set by controls: 0 for no effect and ±100 for the full control effect. Particulars: Five cell lines viability, CellTiter-Glo ATP luminescence, 48-72 h; max response: active compounds read low. In short, it runs like this: (§2)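 Cells exposed to compounds for 48 or 72 hr at 37 degrees Celsius. Viability read as ATP-coupled luminescence with CellTiter-Glo after 10 min at room temperature.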
(In ATP-based viability assays light output follows the ATP content of the culture.)

In assay [15] the test system is HaCat. The description is as above. The conditions noted are these: Five cell lines viability, CellTiter-Glo ATP luminescence, 48-72 h; max response: active compounds read low. In short, it runs like this:
as §2

Assay [16] relates to KB-3-1. Described as above. The conditions noted are these: Five cell lines viability, CellTiter-Glo ATP luminescence, 48-72 h; max response: active compounds read low. In short, it runs like this: as §2
Assay [17] relates to NIH3T3. The description is as above. Particulars: Five cell lines viability, CellTiter-Glo ATP luminescence, 48-72 h; max response: active compounds read low. The method, boiled down: as §2
Assay [18] relates to TAB109. The experiment in a line: qHTS profiling for inhibitors of Plasmodium falciparum proliferation (AID 504749). Note: potency is the fitted concentration of half-maximal effect. The conditions noted are these: P. falciparum in erythrocytes, SYBR Green DNA, 72 h; series mostly up to 28.7 µM. In short, it runs like this:
as §1
(In general: qHTS replaces the single test concentration by a dilution series.)

For assay [19], the system named is CRL-7250. The experiment in a line: qHTS assay to identify novel small-molecules to repurpose for Merkel cell carcinoma treatment (AID 1296009). The conditions noted are these: MCC and control cell lines, CellTiter-Glo viability, 72 h; at 44.8 µM (top of the series) unless noted. In short, it runs like this:
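Cells were treated for 72 hr at 37 degree celsius with compounds in 8- or 11-point dose response. Viability was read by CellTiter-Glo luminescence, normalized to no-cell (cytotoxicity) and DMSO controls.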

Inconclusive results are not listed. A number with no mark means an inactive call. Calls of active or inactive are those of the source. Calls come from the whole dose curve; as a rule, active = well fitted inhibition curve with a large enough effect; inconclusive = small, poorly fitted or top-dose-only effect; inactive = flat fitted curve, though single readings scatter.
Note: nearly all actives have a fitted effect of over 60% in size.

Take `C[C@H]1C(=O)O[C@@H]2CCN3CC=C(COC(=O)[C@](C)(O)[C@]1(C)O)[C@H]23`: the Potency result in assay [1], in assay [2], in assay [3], in assay [4], in assay [5] and in assay [6] was “inactive” in each case. The Potency entry in assay [7], in assay [8], in assay [9], in assay [10], in [11] and in [12] was “inactive” in each case. In addition, in assay [13], the Potency result was “inactive”. Besides, the max response was -23.7% in [14], -11.3% in assay [16] and -4.3% in assay [17]. Also, in assay [15], the result was inactive.

`O=C(CCCN1CCC(n2c(=O)[nH]c3ccccc32)CC1)c1ccc(F)cc1`: the Potency in assay [1] is 316 nM (active); in assay [2], 3550 nM (active); in assay [3] it was 891 nM (active); in assay [4], 891 nM (active); in assay [5] it was 891 nM (active); in [6] it was 1120 nM (active). The Potency is 1260 nM (active) in assay [7]; 2560 nM (active) in assay [8]; 2820 nM (active) in [9]; 2000 nM (active) in assay [10]; 1000 nM (active) in assay [18]; 1260 nM (active) in assay [11]. Further, the Potency is 1000 nM (active) in assay [12] and 642 nM (active) in assay [13]. Besides, the max response was -0.196% in [14], -5.74% in assay [16] and 0.676% in [17]. Besides, the call in assay [15] was inactive.

`O=c1n(Cl)c(=O)n(Cl)c(=O)n1Cl`: the Potency entry in assay [1], in assay [2], in assay [3], in [4], in assay [5] and in assay [6] was “inactive” each time. Also, the Potency result in [7], in assay [8], in assay [9], in assay [10], in assay [18] and in assay [11] was “inactive” throughout. Moreover, the Potency result in assay [12] and in assay [13] was “inactive” each time. The compound was called inactive in assay [14], in [15] and in assay [19]. The max response in assay [16] was 7.13%; in assay [17] it was 2.85%.

Take `COc1cc(C[C@@H](C)N)c(OC)cc1Br`: the max response was 2.12% in assay [14], -1.26% in [15], -0.0524% in assay [16] and -1.11% in assay [17].

Regarding `COP(=S)(OC)Oc1ccc(S(N)(=O)=O)cc1`, the compound was classed as inactive in [14], in assay [15] and in assay [19]. Moreover, the results for the max response in assay [16] and in [17] were 0.165% and -5.5%, respectively.

On to `CC(C)=CCN1CC[C@@]2(C)c3cc(O)ccc3C[C@@H]1[C@@H]2C`, for which the max response in assay [14] is -10.3%; in assay [15], -13.3%; in [16] it was -12.1%; in [17], -2.79%.

Consider `CCN(CC)Cc1nccn1-c1ccc([N+](=O)[O-])cc1C(=O)c1ccccc1Cl`, for which the max response in assay [14] is -12.2%; in assay [16], -4.42%; in assay [17], -7.47%. In addition, in assay [15], the outcome was inactive.

As for `CC[C@H]1C[C@H]2[C@@H]3CCC4=CC(=O)CC[C@@H]4[C@H]3CC[C@]2(C)[C@H]1O`, the results for the max response in assay [14], in assay [15] and in [17] were -11.6%, 2.56% and -0.575%, respectively. Besides, the compound was classed as inactive in [16].

Regarding `CC(C)[N+](C)(CCC(C(N)=O)(c1ccccc1)c1ccccc1)C(C)C`, the Potency entry in assay [1], in assay [2], in assay [3], in assay [4], in assay [5] and in [6] was “inactive” each time. Further, the Potency entry in [7], in [8], in assay [9], in [10], in [18] and in [11] was “inactive” throughout. Also, in assay [12], the Potency result is “inactive”. Besides, the max response in [14] is 3.89%; in [16], 11.9%. The outcome in [15] and in assay [17] was inactive.
